From PubChem BioAssay AID463173 (ICCB-Longwood Screening Facility, Harvard Medical School, 2010) come the findings set out here.

Screen size: about 52,000 compounds; about 4,300 (8.3%) were called active. This excerpt belongs to a sample that is enriched for actives. A number with no mark means an inactive call. No stated cut-off is given here; in the data, active means survival mostly below about 52% (no sharp cut-off); inactive means mostly above about 56%.

The test system of this experiment is DeltatarO mutant. Briefly: growth inhibition of S. aureus wild type versus tarO mutant, primary screen, teichoic acid synthesis inhibitors, RN4220, OD600 (AID 463173). As to conditions: OD600, 18 h, active compounds read low, screened at 18.75 µg/mL (by protocol).
Take `Cc1nn2c(=O)cc(COC(=O)c3ccccc3NC(=O)c3ccccc3C)nc2s1`: the survival was 104%.
With `COc1ccc(-c2nc3scc(CCNS(=O)(=O)c4c(C)cc(C)cc4C)n3n2)cc1OC` the figure was 85%; with `CS(=O)(=O)N(CC(=O)NCc1ccncc1)c1ccccc1`, 85%; with `Cc1ccc(CNC(C)c2ccccc2)s1` (configuration not stated), 75%.
As for `Cc1ccc(C(=O)CSc2nnc(CSc3nc(C)cc(C)n3)n2C)cc1`, the survival is 88%.
In the case of `Cc1ccc(C)c(NC(=O)CSc2nncn3c2cc2sccc23)c1`, the survival was 69%.
As for `Cc1cccc(Nc2nc(-c3ccccc3)nc3ccccc23)c1`, the figure is 1% (active).
As for `COC(=O)c1ccc([C@H]2Nc3ccc(S(=O)(=O)Nc4ccc(F)cc4)cc3[C@H]3C=CC[C@H]32)cc1`, the figure is 53% (active); as for `Cn1ncc(C(=O)N2CCN(c3ccccc3)CC2)c1C1CCN(C(=O)OC(C)(C)C)CC1`, 78%.
With `CCOc1cccc2sc(NC(=O)c3ccc(S(=O)(=O)N4CCCCC4C)cc3)nc12` (configuration not stated) the figure was 37% (active); with `CCOC(=O)c1c(Nc2cccc(O)c2)nnc(-c2ccccc2)c1-c1ccccc1`, 31% (active).
As to `CCCc1nn2c(=O)cc(COC(=O)c3ccc(NC(=O)COc4ccccc4)cc3)nc2s1`, the survival is 92%.
As for `CCOC(=O)c1[nH]c(C)c(CCC(=O)NCc2cccc(Cl)c2)c1C`, the figure is 76%; as for `COc1ccccc1NC(=O)CN(c1cc(C)cc(C)c1)S(=O)(=O)c1c(C)[nH]c(=O)[nH]c1=O`, 118%.
With `COc1ccccc1C(O)(C(=O)NNc1cccc(Br)n1)c1ccccc1OC` the figure was 73%.
With `Cc1nn(CCC(=O)NCc2cccc(Br)c2)c(=O)c2nn(-c3ccccc3)c(C)c12` the figure was 92%; with `CCOc1ccc(N2C(=O)CC(N3CCCCC3CC)C2=O)cc1` (configuration not stated), 53% (active).
`O=C(C1CCCCC1)N1CCN(c2ncnc3c2cnn3-c2ccccc2)CC1`: the survival was 101%.
As for `Cc1nc(N2CCOCC2)c2c(C(=O)N3CCN(c4cc(Cl)ccc4C)CC3)c(C)oc2n1`, the figure is 46% (active); as for `Clc1cccc(N2CCN(c3ncnc4c3nc3n4CCCCC3)CC2)c1`, 11% (active); as for `COc1cc(OC)cc(C(=O)Nc2cc(-c3nc4cc(Cl)ccc4o3)ccc2Cl)c1`, 71%.
With `Cc1ccc(-n2cc(C(=O)OCc3ccc(Cl)cc3)c3ccccc3c2=O)cc1`, the survival is 67%.
As for `COc1ccc(Cl)cc1Nc1sc(C(=O)c2ccccc2)c(N)c1C(=O)Nc1ccccc1`, the figure is 103%; as for `COc1ccc(OC)c(NC(=O)CSC2=Nc3ccccc3C3=NC(CCC(=O)NCc4ccccc4)C(=O)N23)c1` (configuration not stated), 0% (active); as for `COc1ccc(-c2csc(-c3c(N)c(C(=O)c4ccccc4)n4ccccc34)n2)cc1OC`, 43% (active).
With `O=C(Nc1ccc(C(=O)OCc2cc(=O)n3c4c(sc3n2)CCCC4)cc1)c1ccccc1` the figure was 25% (active).
As for `CCN(CC)S(=O)(=O)c1nnc(NC(=O)COc2ccccc2F)s1`, the figure is 103%.
As to `CCCN1CCN(CCCNC(=O)c2cc3c(s2)-c2c(C)cccc2OC3)CC1`, the survival was 127%.
As for `Cc1ccc(OC(=O)c2ccc3snnc3c2)cc1`, the figure is 115%.
With `COC(=O)c1ccc(Cn2nnc3sc4c(c3c2=O)CCCC4)cc1` the figure was 74%.
With `COc1ccc(-c2nn(-c3ccccc3)cc2C2NC(=O)NC(C)=C2C(=O)OC(C)C)cc1Cl` (configuration not stated) the figure was 106%; with `Cc1cc2nc(-c3cccc(NC(=O)COc4ccc(C(C)C)cc4)c3)oc2cc1C`, 50%; with `O=C(c1cc(=O)c2cc(Cl)ccc2o1)N(Cc1ccccc1)C1CCS(=O)(=O)C1` (configuration not stated), 51%.
Consider `CCc1ccc(NC(=O)CSC2=Nc3ccccc3C3=NC(CCC(=O)NCc4ccccc4OC)C(=O)N23)cc1` (configuration not stated), for which the survival is 55%.
As for `CCN1CCN(c2oc(-c3ccc(COc4ccc(C)cc4)o3)nc2C#N)CC1`, the figure is 38% (active).
With `CCc1ccc(S(=O)(=O)Nc2cc(-c3cn4ccccc4n3)ccc2C)cc1` the figure was 74%; with `CCc1ccc(NC(=O)CN2CCSc3ccc(S(=O)(=O)N4CCCC4)cc32)cc1`, -4% (active); with `CCOCCCN(Cc1ccco1)S(=O)(=O)c1cc2c(cc1C)NC(=O)CO2`, 64%.
For `O=C(Nc1ccc(C(=O)OCc2cc(=O)n3ccsc3n2)cc1)c1cccc(F)c1`, the survival is 102%.
With `Cc1ccc(NC(=O)C(=O)NCc2ccco2)cc1` the figure was 58%; with `COc1ccccc1Nc1nc(-c2ccccc2Cl)c2cc(Br)ccc2n1`, 125%; with `COc1cc2[nH]c(=O)n(CCCCCC(=O)N3CCN(c4ccc(Cl)cc4)CC3)c(=O)c2cc1OC`, 67%.
As for `COc1ccc(C(=O)Nc2ccccc2)cc1S(=O)(=O)Nc1ccc(Br)cc1`, the figure is 78%.
As for `CC(C)N1CC(C(=O)Nc2ccccc2)CC1=O` (configuration not stated), the figure is 73%.
As to `Cc1cc(-n2c(C)nc3ccccc3c2=O)ccc1NC(=O)c1ccc(C)c([N+](=O)[O-])c1`, the survival is 37% (active).
As for `COc1cc(C)ccc1OCCSc1nc2ccc(NC(=O)c3ccc4c(c3)OCO4)cc2s1`, the figure is 64%; as for `CCn1c(C(=O)Nc2ccccc2C(=O)OC)cc2sc(Cl)cc21`, 31% (active); as for `COc1ccccc1CNC(=O)CCn1c(=O)c2cccn2c2cccnc21`, 80%.
In the case of `CC(C)Oc1ccc(C(=O)N2CCC(c3nc4ccccc4s3)CC2)cc1`, the survival was 49%.
With `COc1ccc2c(CNCc3ccc(Cl)cc3)c(C(=O)O)n(Cc3ccccc3C)c2c1` the figure was 97%; with `O=C(Nc1ccc(C(F)(F)F)cc1)C1(c2cccs2)CCOCC1`, 87%.
With `COc1ccc(-n2c(=O)c3c4c(sc3n(Cc3ccc(F)cc3)c2=O)CCCC4)c(OC)c1` the figure was 47%.
With `Cc1ccc(-c2nsc(NC(=O)c3oc4cc(C)c(Cl)cc4c3C)n2)cc1` the figure was 74%; with `Cc1ccc(-c2nnc(Nc3cccc(O)c3)c3ccccc23)cc1S(=O)(=O)NCC1CCCO1` (configuration not stated), 74%.
`O=C(NC1CCCCC1)N(Cc1ccccc1)Cc1cc2cc3c(cc2[nH]c1=O)OCCO3`: the survival is 52%.
As for `Cc1nc(CC(=O)Nc2cc(Cl)ccc2C)cs1`, the figure is 45% (active); as for `CCOc1ccc(NC(=O)c2c(C)oc3nc(C)nc(N4CCOCC4)c23)cc1`, 93%.
